Test results: ChEMBL document CHEMBL3988442, “University of Dundee, Small-Polar-MMV Screening Library” (2021)

Biological target: AMP-activated protein kinase, AMPK (Homo sapiens) (UniProt P54646+O43741+P54619+Q9UGJ0+Q9Y478+Q13131+Q9UGI9)
Assay: AMP-dependent Kinase enzyme assay. An in vitro enzyme assay that detects ADP turnover that is directly proportional to AMPK activity. This uses naive AMPK that is activated during the assay with MK-8722
Format: functional
Design: scale not given: direction of the effect not stated beside the values
Conditions: 30 µM

| SMILES | Percent Effect [%] |
| --- | --- |
| COCCCN1CCN(C(=O)C(c2cccc(F)c2)N(C)C)CC1 (stereo not given) | -3.6 |
| CN1CCOC(CNCC(=O)NCCC2=CCCCC2)C1 (stereo not given) | -9.7 |
| CC(=O)Nn1ccc2c(nnc3c(-c4ccccc4)cnn32)c1=O | 12.7 |
| COc1ccc(C2CCN(CCCC#N)CC2)cc1 | 3.86 |
| Cc1nnc(SCCNc2cc(C3CC3)ncn2)s1 | 14.2 |
| Cc1cc(C)c2[nH]c(C(=O)NCCN3CCOC3=O)c(C)c2c1 | 16.4 |
| O=C1OC2(CCN(CC3CCCO3)CC2)CN1CCc1ccccc1 (stereo not given) | -11.7 |
| O=C(NCCn1ccnc1-c1cc2n(n1)CCNC2)c1ccc(F)cc1 | 1.27 |
| CCN1CC2(CCC1=O)CCN(Cc1cccc(OC(F)F)c1)CC2 | -0.304 |
| Cc1nc2n(n1)CC(Nc1nc(C(F)(F)F)nc3ccccc13)CC2 (stereo not given) | 1.51 |
| CSc1ccc(C(=O)C2CCCN(C(=O)CCn3cnnn3)C2)cc1 (stereo not given) | 10.2 |
| N#Cc1cc(S(N)(=O)=O)ccc1N1CCc2c(Cl)cccc2C1 | 17.4 |
| Cc1cc(C(=O)N2CCNC(=O)CC2)c(C)n1CC(F)(F)F | -2.89 |
| Cc1cc(-c2cnc(N3CCCC3)nc2C(C)C)on1 | 16.6 |
| CC(C)c1nc2n(n1)CC(NCc1cc3ccccc3o1)CC2 (stereo not given) | 0.664 |
| CC1CCCCN1C(=O)COc1nc(Cc2ccc(F)cc2)no1 (stereo not given) | 2.51 |
| O=C(NCCS(=O)(=O)N1CCN(c2ncccn2)CC1)C1CC1 | 1.52 |
| O=C(NCCS(=O)(=O)N1CCN(c2ncccn2)CC1)C1CCCC1 | -1.53 |
| Cc1nc2c(c(NCC(=O)NC(C)C)n1)Cc1ccccc1OC2 | 5.96 |
| CO[C@@H]1CCC[C@@H](NC(=O)c2cccc(F)c2)[C@H]1O | 10.3 |

| SMILES | Percent Effect [%] |
| --- | --- |
| CNc1ccc(C2CN(c3nc(C)cc(C)n3)CCO2)nc1 (stereo not given) | 18 |
| COc1ccc(Br)c(NC(=O)NCc2ncnn2C)c1 | -1.33 |
| CC(C)C(NC(=O)NCc1cccnc1N(C)C)c1cccs1 (stereo not given) | 0.836 |
| CC1CCCN(c2ncc(-c3ccccc3F)c(-c3nccn3C)n2)C1 (stereo not given) | 9.01 |
| COc1cccc2c1OCC(Cc1cc(C(N)=O)ccn1)C2 (stereo not given) | -13 |
| CN1CCC(Nc2ccc(Cl)cc2OCC(F)(F)F)C1=O (stereo not given) | -3.53 |
| O=C(NCC1CCS(=O)(=O)C1)N(Cc1ccccn1)C1CC1 (stereo not given) | -6.01 |
| CCC[C@H]1CN(c2cncc(C(=O)N(C)C)n2)C[C@@H]1N(C)C | 9.69 |
| CCC(C)NC(=O)Nc1cccc(OCC#N)c1 (stereo not given) | -0.326 |
| CCCc1nnc(N2CCC(N3CCCC3)CC2)o1 | -4.2 |
| Cc1occc1C(=O)Nc1cccc(C(=O)OCC2CCCN2)c1 (stereo not given) | -5.07 |
| CN(Cc1ccc(-n2cccn2)cc1)C[C@@H]1CCCN2CCCC[C@H]12 | 5.54 |
| O=C(NC1CCCCC1)N1C[C@H]2CN(c3cnccn3)C[C@@]2(C(=O)O)C1 | 2.64 |
| O=S(=O)(c1ccccc1N1CC(n2cccn2)C1)C(F)(F)F | 16 |
| N#Cc1ccc(CN(CCF)Cc2cccc(F)c2)cc1 | -7.25 |
| Cc1ncc2c(n1)CN(Cc1nc(-c3ccco3)oc1C)CC2 | -38.3 |
| CC(=O)N1CCC(c2ncc(C(=O)Nc3ccc(F)cc3)c(C)n2)CC1 | -4.39 |
| CC(C)c1ccc(CN2CCCC3(CC2)CN(C)C(=O)O3)cc1 (stereo not given) | 9.6 |
| CCc1cc(NC(CCO)c2ccc(OC)cc2)n2nccc2n1 (stereo not given) | 2.19 |
| COCC1CCN(C(=O)c2cc(O)nc(CC(C)C)c2)CC1 | -1.75 |
